Assay [1] in a line: ATG_E_Box_CIS: Attagene CIS-FACTORIAL HepG2 Assay for human Enhancer Box (E-box) (AID 2282936). The conditions noted are these: HepG2 E-box cis-reporter transcription, actives raise or lower the signal. The essentials: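 Multiplexed CIS reporter system in transiently transfected HepG2 cells measures native transcription factor activity. Reporter RNA after 24 h exposure is profiled by RT-PCR-capillary electrophoresis.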

The nature of assay [2]: ATG_M_61_CIS: Attagene CIS-FACTORIAL HepG2 Assay for M61 Transcription Factor (Internal Marker) (AID 2282937). The following applies: HepG2 Attagene CIS-FACTORIAL M61 internal marker reporter; actives raise or lower the signal. Put shortly:
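Human liver HepG2, transient MRTU transfection (cis promoter elements), 24 h compound. Total RNA → oligo(dT) RT → PCR → FAM label → HpaI → CE. Internal background marker; bidirectional fitting, DMSO = baseline.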

A short description of assay [3]: ATG_EGR_CIS: Attagene CIS-FACTORIAL HepG2 Assay for human Early Growth Response 1 (EGR1) (AID 2282938). The following applies: HepG2 Attagene CIS-FACTORIAL EGR reporter mRNA; actives raise or lower the signal. The essentials: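 Transient transfection of human HepG2 with multiple cis-regulated reporter units, chemical exposure 24 h, total RNA isolated. Reverse transcription, PCR, fluorescent labelling and capillary electrophoresis quantify reporter transcripts; activity fitted bidirectionally against DMSO.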

Assay [4] is described as follows: ATG_M_19_CIS: Attagene CIS-FACTORIAL HepG2 Assay for M19 Transcription Factor (Internal Marker) (AID 2282939). The conditions noted are these: HepG2 Attagene CIS-FACTORIAL M19 internal marker reporter; actives raise or lower the signal. Put shortly:
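Following a 24 h exposure, RNA from transfected HepG2 cells was reverse-transcribed, PCR-amplified with reporter-specific primers, end-labelled with 6-FAM and HpaI-digested before capillary separation. Values represent gain or loss versus DMSO.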

A short description of assay [5]: ATG_ERE_CIS: Attagene CIS-FACTORIAL HepG2 Assay for Estrogen Response Element (ERE) (AID 2282940). The conditions noted are these: HepG2 ERE cis-reporter, Attagene RNA transcript; actives raise or lower the signal. Put shortly: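 HepG2, transient cis-reporter units, 24 h exposure. RNA isolated, oligo(dT) RT, reporter-specific PCR, FAM extension, HpaI cut, CE detection. Gain/loss-of-signal vs DMSO.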

A short description of assay [6]: ATG_Ets_CIS: Attagene CIS-FACTORIAL HepG2 Assay for human Erythroblast Transformation Specific (ETS) (AID 2282941). The conditions noted are these: HepG2 ETS cis-reporter transcription, actives raise or lower the signal. The essentials: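 After transient cis-reporter transfection, HepG2 cells receive test chemical for 24 h. Reporter mRNA levels, measured by RT-PCR and capillary electrophoresis fluorescence, are analysed bidirectionally relative to the DMSO baseline.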

Assay [7] addresses Hepatocyte nuclear factor 3-beta (Homo sapiens) (UniProt Q9Y261). Kind of assay: ATG_FoxA2_CIS: Attagene CIS-FACTORIAL HepG2 Assay for human Forkhead box A2 (FOXA2) (AID 2282942). The conditions noted are these: HepG2 cis-reporter transcription factor activity, 24 h; actives raise or lower the signal. The essentials:
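Transient MRTU transfection of HepG2 liver cells; 24 h treatment; total RNA → oligo(dT) RT → PCR → FAM primer extension → HpaI cut → CE. Bidirectional fit vs DMSO.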

Assay [8] is described as follows: ATG_FoxO_CIS: Attagene CIS-FACTORIAL HepG2 Assay for human Forkhead box O (FoxO) (AID 2282943). The conditions noted are these: HepG2 Attagene cis-reporter, FoxO element, mRNA; actives raise or lower the signal. Put shortly:
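Values reflect reporter mRNA induction or loss in HepG2 cells 24 h post-dosing, fitted bidirectionally with DMSO as negative control and baseline. Detection used RT-PCR and fluorescence capillary electrophoresis.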

The target in assay [9] is Bile acid receptor (Homo sapiens) (UniProt Q96RI1). Kind of assay: ATG_IR1_CIS: Attagene CIS-FACTORIAL HepG2 Assay for human Nuclear Receptor Subfamily 1 Group H Member 4 (NR1H4), IR1 submotif (AID 2282946). The following applies: IR1 reporter transcription, actives raise or lower the signal. Put shortly: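 Transient MRTU transfection, HepG2; 24 h dosing; RNA → RT-PCR → 6-FAM primer extension → HpaI digest → capillary electrophoresis fluorescence. Gain/loss of signal fitted relative to DMSO.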
Chain of Bile acid receptor (Homo sapiens) (Q96RI1 whole entry, looked up): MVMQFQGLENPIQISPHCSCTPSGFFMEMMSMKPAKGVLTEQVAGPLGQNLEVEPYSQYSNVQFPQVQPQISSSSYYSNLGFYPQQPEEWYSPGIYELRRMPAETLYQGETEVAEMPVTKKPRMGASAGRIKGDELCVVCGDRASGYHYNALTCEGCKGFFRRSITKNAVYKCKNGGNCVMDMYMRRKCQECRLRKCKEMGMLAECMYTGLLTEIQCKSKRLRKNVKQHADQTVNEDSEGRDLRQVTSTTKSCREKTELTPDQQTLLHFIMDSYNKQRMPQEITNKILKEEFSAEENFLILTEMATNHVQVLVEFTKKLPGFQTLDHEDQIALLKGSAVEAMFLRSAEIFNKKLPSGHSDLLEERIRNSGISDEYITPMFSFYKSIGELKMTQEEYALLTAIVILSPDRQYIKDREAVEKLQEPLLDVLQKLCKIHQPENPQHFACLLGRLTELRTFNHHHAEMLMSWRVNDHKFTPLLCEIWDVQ

The nature of assay [10]: ATG_GRE_CIS: Attagene CIS-FACTORIAL HepG2 Assay for human Glucocorticoid Response Elements (GRE) (AID 2282947). The conditions noted are these: HepG2 GRE cis-reporter, Attagene multiplex mRNA; actives raise or lower the signal. The essentials:
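Following 24 h chemical exposure of transiently transfected HepG2 cells, total RNA was reverse-transcribed and reporter cDNA amplified, fluorescently labelled and sized by capillary electrophoresis. Signal gain or loss was fitted relative to DMSO vehicle.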

Assay [11] is described as follows: ATG_ISRE_CIS: Attagene CIS-FACTORIAL HepG2 Assay for human Interferon Regulatory Factor 1 (IRF1) binding to an Interferon-Stimulated Response Element (ISRE) (AID 2282948). The following applies: HepG2 ISRE cis-reporter (Attagene), mRNA transcription readout; actives raise or lower the signal. The essentials: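 Quantitation relies on labelled RT-PCR fragments separated by capillary electrophoresis. Human HepG2 cells bearing cis-promoter reporter constructs were treated 24 h; DMSO served as baseline for bidirectional fitting.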

Assay [12] is described as follows: ATG_M_32_CIS: Attagene CIS-FACTORIAL HepG2 Assay for M32 Transcription Factor (Internal Marker) (AID 2282949).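 Also: background control marker of the multiplexed CIS panel rather than a real target.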 The following applies: HepG2 Attagene cis-factorial M32 reporter, mRNA; actives raise or lower the signal. The essentials:
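Fluorescent capillary electrophoresis peaks of HpaI-digested, FAM-labelled RT-PCR reporter products give the signal. Source: transiently transfected human liver HepG2 cells, 24 h after chemical dosing; bidirectional fitting against DMSO.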

A short description of assay [13]: ATG_M_06_CIS: Attagene CIS-FACTORIAL HepG2 Assay for M06 Transcription Factor (Internal Marker) (AID 2282950). The conditions noted are these: HepG2 Attagene CIS-FACTORIAL M06 internal marker reporter; actives raise or lower the signal. Put shortly: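 Fluorescence-labelled RT-PCR products from cis-promoter reporter units, cut with HpaI and resolved by capillary electrophoresis, give the signal. Cells are human HepG2, dosed for 24 h. Serves as background control, fitted relative to DMSO.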

Assay [14] has as its target Hypoxia-inducible factor 1-alpha (Homo sapiens) (UniProt Q16665). Kind of assay: ATG_HIF1a_CIS: Attagene CIS-FACTORIAL HepG2 Assay for human Hypoxia Inducible Factor 1 (HIF1A) (AID 2282951). The following applies: HepG2 Attagene cis-factorial HIF1a reporter transcription; actives raise or lower the signal. Put shortly: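 Transient MRTU transfection of human HepG2 liver cells, 24 h compound treatment, then total RNA isolation, oligo(dT) reverse transcription, PCR amplification, fluorescent labelling and capillary electrophoresis of reporter fragments. Gain or loss relative to DMSO.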

The target in assay [15] is Hepatocyte nuclear factor 6 (Homo sapiens) (UniProt Q9UBC0). Description: ATG_HNF6_CIS: Attagene CIS-FACTORIAL HepG2 Assay for human Hepatocyte Nuclear Factor 6 (HNF6) (AID 2282952). The conditions noted are these: HepG2 Attagene cis-factorial HNF6 reporter transcription; actives raise or lower the signal. The essentials:
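HepG2, transient MRTU transfection (cis promoters); 24 h chemical exposure; total RNA → oligo(dT) RT → PCR → 6-FAM labelling → HpaI cut → CE; bidirectional fit vs DMSO.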

In assay [16] the target is Heat shock factor protein 1 (Homo sapiens) (UniProt Q00613). Kind of assay: ATG_HSE_CIS: Attagene CIS-FACTORIAL HepG2 Assay for human Heat Shock Transcription Factor 1 (HSE) (AID 2282953). The conditions noted are these: HepG2 HSE cis-reporter, Attagene RNA transcription; actives raise or lower the signal. Put shortly:
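After a 24 h incubation with test chemical, transfected HepG2 cells were harvested for RNA; reporter transcripts were measured by RT-PCR and capillary electrophoresis. Values reflect gain or loss of signal relative to DMSO.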

Assay [17] can be described thus: ATG_MRE_CIS: Attagene CIS-FACTORIAL HepG2 Assay for human Metal Responsive Element (MRE) (AID 2282954). The following applies: HepG2 MRE cis-reporter transcription, Attagene multiplex; actives raise or lower the signal. The essentials: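 Step one: transfect HepG2 with cis-regulated reporter units. Step two: dose 24 h. Step three: isolate RNA, RT-PCR, 6-FAM label, HpaI digest, capillary electrophoresis. Fit bidirectionally to DMSO.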

Assay [18] in a line: ATG_GLI_CIS: Attagene CIS-FACTORIAL HepG2 Assay for human Zinc Finger Protein GLI1 (AID 2282945). The conditions noted are these: HepG2, Attagene cis-factorial reporter mRNA, GLI element; actives raise or lower the signal. The essentials: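 HepG2 cells transiently transfected with cis-promoter multiplexed reporter units report endogenous transcription factor activity. After 24 h chemical exposure, reporter mRNA was quantified by RT-PCR, 6-FAM labelling, HpaI digestion and capillary electrophoresis, with bidirectional fitting against DMSO.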

Assay [19] can be described thus: ATG_GATA_CIS: Attagene CIS-FACTORIAL HepG2 Assay for human GATA Binding Protein (AID 2282944). The following applies: HepG2 GATA cis-element reporter, Attagene multiplex mRNA; actives raise or lower the signal. Put shortly: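 DMSO serves as negative control and baseline for bidirectional fitting of reporter mRNA changes. HepG2 cells bearing transiently transfected cis-promoter reporters were exposed 24 h; transcripts detected via RT-PCR and capillary electrophoresis.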

Calls of active or inactive are those of the source. The calls were made as follows: active = hit-call score of the fitted dose curve at least 0.9, where 1 is the maximum; inactive = score below 0.9.

Chain of Hypoxia-inducible factor 1-alpha (Homo sapiens) (Q16665 whole entry, looked up, the tested form may be a part): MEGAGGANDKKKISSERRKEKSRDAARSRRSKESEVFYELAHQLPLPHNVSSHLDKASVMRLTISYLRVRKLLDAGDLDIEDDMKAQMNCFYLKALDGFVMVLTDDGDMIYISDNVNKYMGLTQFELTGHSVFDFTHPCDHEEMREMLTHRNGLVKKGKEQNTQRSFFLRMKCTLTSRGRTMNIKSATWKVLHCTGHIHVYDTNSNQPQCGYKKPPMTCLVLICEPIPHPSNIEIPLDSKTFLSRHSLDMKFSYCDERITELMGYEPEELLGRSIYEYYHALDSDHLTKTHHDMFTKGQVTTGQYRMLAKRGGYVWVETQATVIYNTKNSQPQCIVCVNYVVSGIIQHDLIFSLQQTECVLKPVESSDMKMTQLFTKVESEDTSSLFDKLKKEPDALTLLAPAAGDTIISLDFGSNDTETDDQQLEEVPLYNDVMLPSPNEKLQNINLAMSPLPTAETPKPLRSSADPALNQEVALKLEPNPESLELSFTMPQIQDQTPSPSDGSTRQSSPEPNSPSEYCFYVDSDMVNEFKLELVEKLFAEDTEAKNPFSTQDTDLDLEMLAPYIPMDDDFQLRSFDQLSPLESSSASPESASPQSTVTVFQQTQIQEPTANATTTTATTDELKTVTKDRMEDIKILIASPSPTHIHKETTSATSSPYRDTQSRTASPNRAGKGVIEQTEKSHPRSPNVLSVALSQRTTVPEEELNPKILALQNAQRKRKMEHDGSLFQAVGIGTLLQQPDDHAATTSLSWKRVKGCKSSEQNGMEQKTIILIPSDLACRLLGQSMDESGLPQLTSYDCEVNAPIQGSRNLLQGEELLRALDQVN
Chain of Hepatocyte nuclear factor 3-beta (Homo sapiens) (Q9Y261 whole entry, looked up): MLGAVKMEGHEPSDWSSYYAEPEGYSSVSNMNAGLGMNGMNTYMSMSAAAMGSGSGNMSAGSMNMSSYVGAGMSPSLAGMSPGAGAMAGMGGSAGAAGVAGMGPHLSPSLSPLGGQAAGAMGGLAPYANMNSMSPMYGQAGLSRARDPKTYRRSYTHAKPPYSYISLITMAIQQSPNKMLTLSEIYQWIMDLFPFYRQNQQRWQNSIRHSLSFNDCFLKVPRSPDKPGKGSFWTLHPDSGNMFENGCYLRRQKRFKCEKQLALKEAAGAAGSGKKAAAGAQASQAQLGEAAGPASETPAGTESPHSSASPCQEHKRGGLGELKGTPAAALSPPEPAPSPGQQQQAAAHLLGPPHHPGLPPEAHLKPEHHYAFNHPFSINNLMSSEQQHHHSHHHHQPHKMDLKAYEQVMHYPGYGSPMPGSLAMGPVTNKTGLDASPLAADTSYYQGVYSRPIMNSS
Chain of Hepatocyte nuclear factor 6 (Homo sapiens) (Q9UBC0 whole entry, looked up): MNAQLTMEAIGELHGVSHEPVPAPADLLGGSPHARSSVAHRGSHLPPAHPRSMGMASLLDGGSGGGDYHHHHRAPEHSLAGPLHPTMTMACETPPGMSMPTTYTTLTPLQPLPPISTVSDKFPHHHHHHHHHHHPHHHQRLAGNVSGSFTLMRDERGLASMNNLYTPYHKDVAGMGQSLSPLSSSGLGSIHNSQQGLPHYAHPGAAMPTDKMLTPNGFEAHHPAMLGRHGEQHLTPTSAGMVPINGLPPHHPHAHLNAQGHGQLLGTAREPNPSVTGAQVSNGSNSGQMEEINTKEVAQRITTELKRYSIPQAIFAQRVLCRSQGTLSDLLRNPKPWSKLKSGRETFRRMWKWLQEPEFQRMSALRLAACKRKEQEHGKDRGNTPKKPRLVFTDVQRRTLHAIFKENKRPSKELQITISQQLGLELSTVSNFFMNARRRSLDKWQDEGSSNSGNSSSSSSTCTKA
Chain of Heat shock factor protein 1 (Homo sapiens) (Q00613 whole entry, looked up): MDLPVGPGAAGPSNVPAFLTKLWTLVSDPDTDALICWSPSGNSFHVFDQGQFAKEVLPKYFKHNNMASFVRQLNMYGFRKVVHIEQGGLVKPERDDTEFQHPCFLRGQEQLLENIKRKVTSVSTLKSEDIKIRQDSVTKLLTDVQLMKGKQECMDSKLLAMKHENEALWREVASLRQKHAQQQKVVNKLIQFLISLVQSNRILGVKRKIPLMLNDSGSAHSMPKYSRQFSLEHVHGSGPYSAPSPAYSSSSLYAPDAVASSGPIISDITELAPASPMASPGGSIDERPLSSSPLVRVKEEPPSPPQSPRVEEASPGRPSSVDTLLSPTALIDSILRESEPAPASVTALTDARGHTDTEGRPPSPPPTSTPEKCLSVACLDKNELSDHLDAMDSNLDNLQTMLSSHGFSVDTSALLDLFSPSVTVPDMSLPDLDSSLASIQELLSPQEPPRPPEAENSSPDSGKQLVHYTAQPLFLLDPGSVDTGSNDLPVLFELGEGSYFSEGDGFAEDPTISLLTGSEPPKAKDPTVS

As a reminder, the AC50 is the concentration at which the activity in the assay is half-maximal. With `O=C1Nc2ccccc2C1(c1ccc(O)cc1)c1ccc(O)cc1`, the AC50 in assay [1] is 71.9 µM (active); in [3], 71.7 µM (active); in assay [6], 48.8 µM (active); in assay [8], 100 µM (active); in assay [9], 148 µM (active); in assay [11], 84.2 µM (active). Also, the concentration at half-maximal activity (AC50) was 57.2 µM (active) in [14], 163 µM (active) in [16] and 70.4 µM (active) in [17]. The outcome in [2], in [4], in [5], in assay [7], in assay [10] and in assay [12] was inactive. In addition, the compound was classed as inactive in [13] and in assay [15].

Turning to `OCCN(CCO)c1ccccc1`, the result in [1], in assay [2], in [3], in assay [4], in [5] and in assay [6] was inactive. Moreover, the outcome in assay [7], in assay [8], in assay [18], in [9], in assay [10] and in assay [11] was inactive. The call in assay [12], in assay [13], in assay [14], in assay [15], in assay [16] and in assay [17] was inactive.

In the case of `C=CCOCC(O)CCl` (centres undefined), the result in assay [1], in [2], in assay [3], in [4], in [5] and in [6] was inactive. In addition, the compound was classed as inactive in [7], in assay [19], in assay [18], in assay [10], in assay [11] and in assay [12]. Moreover, the result in assay [13], in [14], in assay [15], in assay [16] and in [17] was inactive.

For `O=C1C=CC(=O)O1`, the outcome in assay [1], in assay [2], in assay [3], in assay [4], in assay [5] and in [6] was inactive. For the same compound, the outcome in assay [7], in [8], in assay [9], in assay [10], in [11] and in assay [12] was inactive. The compound was classed as inactive in [13], in assay [14], in [15], in assay [16] and in assay [17].

(Values after PubChem BioAssay (EPA / NIEHS).)
